This assay can be described thus: inhibitors of HIV fusion peptide binding, primary screen, biochemical, uHTS, fluorescence dequenching (AID 1986). The following applies: cell-free peptide binding, 30 min, stronger effect = higher value.
Setting [1] is: measured here: repeat confirmation average inhibition, at 18.6 µM.

The whole screen tested about 290,000 compounds, of which about 890 (0.31%) were called active. No stated cut-off is given here; in the data, active means inhibition mostly above about 52% (no sharp cut-off); inactive means mostly below about 76%. Shown is part of a subset that was picked to be rich in actives.

The inhibition is the change of the read-out against control, counted positive when it falls. For `O=[N+]([O-])c1ccc2c(c1)C(c1ccccc1)=NCCN2`, under “at 20 µM”, the inhibition was 0.2% (inactive). Turning to `CC1=C2C3OC(=O)C(C)C3CC[C@@]2(C)C=CC1=O` (stereo partly specified), the inhibition (at 20 µM) is -0.7% (inactive). In the case of `O/N=C1/C(=C\c2ccccc2)N2CCC1CC2`, the inhibition (at 20 µM) was 9.6% (inactive). On the same count and under the same terms, next, `CCN1CCN(c2ccc(N)cc2C)CC1`: -1.1% (inactive).

On to `COP(=O)(OC)C(Nc1ccccn1)c1ccccc1` (stereo unspecified), for which, where the note is “at 20 µM”, the inhibition is -0.3% (inactive).

For the compound `CCN(CC)c1ccc(/C=C2/C(=O)NC(=O)N(CC3CCCO3)C2=O)cc1` (stereo unspecified), the inhibition (at 20 µM) was 22.9% (inactive). In the case of `Cc1cc(/C=C2/C(=O)NC(=O)N(Cc3ccco3)C2=O)c(C)n1-c1ccccc1`, the inhibition (at 20 µM) is 92.7% (inactive) and the inhibition under setting [1] is 2.6%.

Consider `CCCc1cc(=O)oc2cc(OCC(=O)N3C[C@H]4C[C@@H](C3)c3cccc(=O)n3C4)ccc12`, for which the inhibition (at 20 µM) is 3% (inactive).

For the compound `Cc1cc(Cl)ccc1C(=O)C1CCCN(Cc2ccon2)C1` (stereo unspecified), where the note is “at 20 µM”, the inhibition was -1.3% (inactive). `Cc1ccc(N2C(=O)NC(=O)/C(=C\c3cc(C)n(-c4sc5c(c4C#N)CCCC5)c3C)C2=O)cc1`: the inhibition (at 20 µM) was 52.2% (active). `COc1ccc(CN2C(=O)NC(=O)/C(=C/c3ccc([N+](=O)[O-])s3)C2=O)cc1`: the inhibition runs as follows: (at 20 µM) 55.1% (inactive); under setting [1], 18.5%. In the case of `O=C1NC(=O)N(Cc2ccccc2)C(=O)/C1=C\C=C\c1ccco1`, the inhibition was 84.6% (inactive) (at 20 µM) and 15.8% under setting [1]. As for `C=CCn1c(O)c(C(C)=NCCCn2ccnc2)c(=O)[nH]c1=O`, the inhibition (at 20 µM) is 0.6% (inactive). On the same count and under the same terms, the result for `COc1cccc(N2C(=O)NC(=O)/C(=C/c3ccc([N+](=O)[O-])s3)C2=O)c1` reads 45.2% (inactive); that for `Cc1cccc(N2C(=O)NC(=O)/C(=C\C=C\c3ccco3)C2=O)c1`, 98.4% (active). As to `CN1/C(=C\C=C\C2=[N+](C)c3ccc4ccccc4c3C2(C)C)C(C)(C)c2ccccc21`, the inhibition (at 20 µM) is 65.1% (active) and the inhibition under setting [1] is 90.9%.

Consider `C=CCN1C(=O)/C(=C/c2cccs2)C(=O)NC1=S`, for which the inhibition (at 20 µM) was 15.5% (inactive).

Consider `c1cc(CCN2CCCC2)ccn1`, for which the inhibition (at 20 µM) was 1.8% (inactive). As for `Cc1cc(=O)oc2cc3c(cc12)CCCN3`, the inhibition (at 20 µM) was 0.7% (inactive). Turning to `CCOc1ccc(N2C(=O)/C(=C/c3ccco3)C(=O)NC2=S)cc1`, where the note is “at 20 µM”, the inhibition is 31.9% (inactive).

In the case of `Cn1cc(C=C2C(=O)NC(=O)NC2=O)c2ccccc21`, where the note is “at 20 µM”, the inhibition was 160% (inactive).

Take `CCOc1ccc(N2C(=O)/C(=C\c3cccs3)C(=O)NC2=S)cc1`: for the setting “at 20 µM”, the inhibition is 55.7% (active). Take `CCc1ccc(N2C(=O)NC(=O)/C(=C/c3cccn3CCOc3ccc(C)cc3)C2=O)cc1`: the inhibition reads like this: (at 20 µM) 73.7% (inactive); under setting [1], 6.1%.

Take `CCN(CC)C(=O)c1ccc(NC(=O)CN2CCc3cc(OC)c(OC)cc3C2)cc1`: the inhibition (at 20 µM) is -1.3% (inactive). Still for that read-out and setting: next, `COc1cc(C)c(CN2CC=C(c3ccc(F)cc3)CC2)cc1C`: -1.1% (inactive); `CCOC(=O)c1nc2ccccc2c(=O)n1-c1ccc(C)cc1`: 0.5% (inactive); `CCOC(=O)c1c(/N=C/C2C(=O)NC(=S)NC2=O)sc(C)c1C`: 30.3% (inactive). Same read-out and setting: next, `CN(C)C(=O)Oc1ccc(-c2cn3cc(Cl)ccc3n2)cc1`: -0.5% (inactive).

Turning to `CN1CCN(Cc2cn3cccnc3n2)CC1`, the inhibition (at 20 µM) was -0.4% (inactive).

On to `CCc1ccc(N2C(=O)NC(=O)/C(=C\c3cccn3CCOc3ccc(C(C)C)cc3)C2=O)cc1`, for which the inhibition is 59.3% (inactive) (at 20 µM) and 1.8% under setting [1]. Consider `Cn1cccc1/C=C1\C(=O)NC(=O)N(Cc2ccco2)C1=O`, for which the inhibition (at 20 µM) was 30.6% (inactive). Same read-out and setting: next, `COc1ccc(N2C(=O)NC(=O)/C(=C\c3ccc([N+](=O)[O-])s3)C2=O)cc1`: 56.4% (active); `COc1cc(CC2(CCc3ccncc3)C(=O)N(C)C(=O)N(C)C2=O)cc(OC)c1OC`: 2.3% (inactive); `CN1CCC(=O)N(CCN=[N+]=[N-])CC1`: 1.6% (inactive). As for `O=C(N=Nc1c(O)[nH]c(=O)[nH]c1=O)C1COc2cc3ccccc3cc2O1` (stereo unspecified), the inhibition (at 20 µM) was 4.2% (inactive). Same read-out and setting: next, `CNCCc1ccc(OC)c(OC)c1`: -0.5% (inactive); `COc1ccc(CN2C(=O)NC(=O)/C(=C/c3ccoc3)C2=O)cc1`: 146% (inactive).

Turning to `CC(Cc1ccccc1)[n+]1cc(/N=C(\N)[O-])on1` (stereo unspecified), where the note is “at 20 µM”, the inhibition is -2% (inactive). With `CN1CCN(c2ccc([N+](=O)[O-])c(SCCO)c2)CC1`, for the setting “at 20 µM”, the inhibition is -0.1% (inactive). `CCOP(=O)(OCC)C(O)c1ccc(Br)cc1` (stereo unspecified): the inhibition (at 20 µM) was -1% (inactive). As to `COc1cccc(CNC(=O)CCC(=O)N2C[C@H]3C[C@H](C2)c2cccc(=O)n2C3)c1OC`, the inhibition (at 20 µM) is 1.4% (inactive). The same measure, in the same setting: next, `O=C1NC(=S)N(Cc2ccco2)C(=O)/C1=C\c1cccs1`: 67.5% (active); `CCOC(=O)c1c(/N=C/C2C(=O)NC(=O)NC2=O)sc2c1CCC2`: 6.8% (inactive). On the same count and under the same terms, the result for `CC1CCC(N2CCN(C(=O)COc3ccccc3)CC2)CC1` (stereo unspecified) reads 2.3% (inactive); that for `C=C1N2CCC(CC2)C1(O)c1ccccc1C` (stereo unspecified), 1.2% (inactive); that for `CCN(CC)c1ccc(/C=C2/C(=O)NC(=O)N(Cc3ccco3)C2=O)cc1`, 84.2% (active). Consider `CC(=O)c1cccc(OCC(O)CN2CC=C(c3ccccc3)CC2)c1` (stereo unspecified), for which the inhibition (at 20 µM) is -1% (inactive). For `Cc1cc2c(C(F)(F)F)cc(=O)oc2c2c1NCCC2`, the inhibition (at 20 µM) is 51.9% (active) and the inhibition under setting [1] worked out at 56.2%. Take `O=c1c2ccccc2[nH]c(=S)n1-c1ccc(Br)cc1`: the inhibition (at 20 µM) was -0.2% (inactive). For `Fc1ccccc1N1CCN(Cc2c(F)cccc2F)CC1`, the inhibition (at 20 µM) is -0.2% (inactive). Still for that read-out and setting: next, `Cc1cc(C)nc(N2Cc3ccccc3C2=N)n1`: -3.6% (inactive). For the compound `O=c1c2ccccc2nc(Cc2ccccc2)n1-c1cccc(O)c1`, the inhibition (at 20 µM) is -1% (inactive). Still for that read-out and setting: the result for `O=c1cc(C(F)(F)F)c2cc3c4c(c2o1)CCCN4CCC3` reads -0.6% (inactive); that for `COc1ccc(N2C(=O)/C(=C/c3cccs3)C(=O)NC2=S)cc1`, 15.2% (inactive); that for `CN1/C(=C\C=Nc2ccccc2)C(C)(C)c2ccccc21`, 0.8% (inactive). Consider `Cc1cc(C)cc(N2C(=O)NC(=O)/C(=C\C=C\c3ccco3)C2=O)c1`, for which the inhibition is, setting by setting: (at 20 µM) 108% (inactive); under setting [1], 13.9%. With `O=C1NC(=O)N(c2ccccc2)C(=O)/C1=C/c1ccc([N+](=O)[O-])s1`, under “at 20 µM”, the inhibition is 64.8% (active). With `CCN(CC)c1ccc(/C=C2\C(=O)NC(=O)N(CC3CCCO3)C2=O)cc1` (stereo unspecified), the inhibition (at 20 µM) is 48.8% (inactive). In the case of `Cn1cc(C=C(C#N)C#N)c2ccccc21`, the inhibition was 72.4% (active) (at 20 µM) and 90.2% under setting [1]. With `CCc1ccc(N2C(=O)NC(=O)/C(=C/c3cccn3CCOc3ccc(C(C)CC)cc3)C2=O)cc1` (stereo unspecified), where the note is “at 20 µM”, the inhibition was 53.2% (active). Take `C=CCc1cc(C=C2C(=O)N(C)C(=O)N(C)C2=O)cc(OCC)c1OCc1ccccc1`: the inhibition (at 20 µM) is 11.3% (inactive).

As for `CN1C(=O)C(=Cc2ccc(N3CCCCCC3)cc2)C(=O)N(C)C1=O`, the inhibition (at 20 µM) was 16.5% (inactive). Same read-out and setting: the result for `CCOC(=O)c1sc(/N=C/c2c(O)n(-c3ccccc3)c(=O)[nH]c2=O)c(C#N)c1C` reads -1.7% (inactive); that for `COCCOC(=O)C1=C(C)OC(N)=C(C(=O)OC)C12C(=O)Nc1ccccc12` (stereo unspecified), -2% (inactive); that for `COc1ccc(CN2CCN(c3ccccc3)CC2)c(C)c1C`, -1.3% (inactive). On the same count and under the same terms, the result for `Cc1cccc(N=Nc2ccc(N(C)C)cc2)c1` reads -1.7% (inactive); that for `CCCOP(=O)(OCCC)C(NC(=O)c1cc(OC)c(OC)c(OC)c1)c1ccccc1` (stereo unspecified), -1.1% (inactive). Still for that read-out and setting: next, `CCC(C)n1c(O)c(C=NCC2CCCO2)c(=O)[nH]c1=S` (stereo unspecified): -0.8% (inactive).

Take `CN1C(=O)NC(=O)/C(=C/c2ccc([N+](=O)[O-])o2)C1=O`: the inhibition (at 20 µM) is 27.7% (inactive). In the case of `Cc1ccc(N2C(=O)NC(=O)/C(=C\C=C\c3ccco3)C2=O)cc1`, the inhibition reads like this: (at 20 µM) 75.4% (inactive); under setting [1], 16.3%.

`COc1ccccc1/C=N/N=C(/N)N[N+](=O)[O-]`: the inhibition (at 20 µM) was 2.7% (inactive). As for `Cc1cc2c(C(C)C)c(O)c(O)c(C=O)c2c(O)c1-c1c(C)cc2c(C(C)C)c(O)c(O)c(C=O)c2c1O`, for the setting “at 20 µM”, the inhibition was 65.7% (active).

On to `COc1ccc(OC(=O)N(C)C)c(CN(C)C)c1`, for which, for the setting “at 20 µM”, the inhibition is 0.5% (inactive).

Consider `O=C1NC(=O)N(c2ccccc2)C(=O)/C1=C\c1ccc([N+](=O)[O-])s1`, for which the inhibition (at 20 µM) is 61.1% (inactive) and the inhibition under setting [1] amounted to 6.1%.

As for `O=C(C(Cc1ccccc1)NS(=O)(=O)c1cccc2nsnc12)N1CCC2(CC1)OCCO2` (stereo unspecified), the inhibition (at 20 µM) is 103% (active).

As to `O=C1NC(=O)N(Cc2ccccc2)C(=O)/C1=C/C=C/c1ccco1`, the inhibition (at 20 µM) is 146% (inactive). For the compound `CC12CN3CCN(CC(C3)C1O)C2` (stereo unspecified), the inhibition (at 20 µM) is -2.7% (inactive).

`O=C1NC(=O)N(Cc2ccccc2)C(=O)/C1=C\c1ccco1`: the inhibition is, setting by setting: (at 20 µM) 65.1% (inactive); under setting [1], 4.5%. As for `COc1ccc(NC(=O)CN2C3CCC2CC(O)(c2cccnc2)C3)cc1OC` (stereo unspecified), under “at 20 µM”, the inhibition is -0.5% (inactive). As to `Cc1ccccc1N1C(=O)NC(=O)/C(=C\c2ccc3c(c2)CCCN3Cc2ccccc2)C1=O`, where the note is “at 20 µM”, the inhibition was 15.8% (inactive). On the same count and under the same terms, the result for `COc1ccc(CN2C(=O)NC(=O)/C(=C/c3ccc([N+](=O)[O-])o3)C2=O)cc1` reads 85.6% (active).

On to `CNC(C(=O)c1ccccc1)C(OC)c1cccc([N+](=O)[O-])c1` (stereo unspecified), for which the inhibition (at 20 µM) is 1.8% (inactive). The same measure, in the same setting: the result for `O=C1NC(=O)N(Cc2ccco2)C(=O)/C1=C/C=C/c1ccco1` reads 83.8% (active); that for `COc1ccc(CN2CCN(Cc3ccccc3)CC2)c(OC)c1`, -1.2% (inactive); that for `Cc1ccc(OCCn2cccc2/C=C2/C(=O)NC(=O)N(Cc3ccco3)C2=O)cc1`, 23.5% (inactive). With `CN1C(=O)C(=Cc2sc(=O)n(-c3ccccc3)c2N(C)C)C(=O)N(C)C1=O`, for the setting “at 20 µM”, the inhibition was 27.8% (inactive). For the compound `COc1ccc(/C=C2/C(=O)NC(=O)N(Cc3ccco3)C2=O)cc1`, the inhibition (at 20 µM) was 50.2% (active). The same measure, in the same setting: the result for `CNP(=O)(Oc1ccccc1)OC12CC3CC(CC(C3)C1)C2` (stereo unspecified) reads 1.8% (inactive); that for `CCOC(=O)c1c(/N=C/C2C(=O)NC(=S)NC2=O)sc2c1CCC2`, 81.3% (active).

As for `Cc1ccc(/C=C2/Sc3ccc(C(=O)N4CCC5(CC4)OCCO5)cc3NC2=O)cc1`, the inhibition is, setting by setting: (at 20 µM) 54.6% (inactive); under setting [1], 37.1%. In the same order, the values of `O=C1NC(=O)N(Cc2ccco2)C(=O)/C1=C\c1cccn1CCOc1ccc(Cl)cc1` are 93.3% (inactive) and 0.8%. For `CCN(CC)c1ccc(CN(C)CCc2ccc(OC)c(OC)c2)cc1`, the inhibition (at 20 µM) was 0.5% (inactive).

For the origin of these results see PubChem BioAssay AID1986 (Sanford-Burnham Center for Chemical Genomics, 2009).
